Data on seven compounds can be found in PubChem BioAssay (Tox21).

The target of assay [1] is Thyrotropin receptor (Homo sapiens) (UniProt P16473). As to the kind of experiment: qHTS assay to identify small molecule agonists of the thyroid stimulating hormone receptor (TSHR) signaling pathway (AID 1224843; calls by dose curve; note: nearly all actives have a fitted effect of over 45% in size; note: potency is the fitted concentration of half-maximal effect). Put shortly:
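Agonist-mode screen: TSHR HEK293 cells received test chemicals for half an hour at room temperature, then HTRF cAMP detection reagents for one hour prior to fluorescence measurement. Each chemical ran as a 15-concentration series, triplicated.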

The nature of assay [2]: qHTS assay to identify small molecule agonists of the hypoxia (HIF-1) signaling pathway - cell viability counter screen (AID 1224844; calls by dose curve; note: nearly all actives have a fitted effect of over 50% in size). In a few lines:
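In this counter screen, HRE-bla ME-180 cell viability after 17 hrs of compound exposure at 37C was read by CellTiter-Glo luminescence, multiplexed with the beta-lactamase reporter measurement.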

Assay [3] can be described thus: qHTS assay to identify small molecule agonists of H2AX (AID 1224845; active = well fitted activation curve with a large enough effect in the signal ratio in the repeat runs, not every such curve was filed as active; the % refers to the signal ratio). In a few lines:
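Wild-type CHO-K1 cells, plated overnight, exposed 3hr at 37C to 15 concentrations (0.76% DMSO final). Lysed, then HTRF anti-pH2AX (S139) cryptate and anti-H2AX-d2 antibodies, 24 hr room temperature; 665/620 nm emission read.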

Assay [4] is described as follows: qHTS assay to identify small molecule agonists of H2AX - cell viability counter screen (AID 1224847; calls by dose curve; note: nearly all actives have a fitted effect of over 30% in size; note: potency is the fitted concentration of half-maximal effect). Put shortly: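 Counter-screen for viability: CellTiter-Glo ATP luminescence read after 3 h compound treatment (15-point titration, 0.76% DMSO final) of CHO-K1 cells at 37C, with 30 min room-temperature reagent incubation.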
A short description of assay [5]: qHTS assay to identify small molecule antagonists of the estrogen related receptor (ERR) signaling pathway from Tox21 library (AID 1224848). Note: nearly all actives have a fitted effect of over 50% in size. Note: potency is the fitted concentration of half-maximal effect. Put shortly:
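Quantitative high-throughput format: ERR reporter cells (2,000/well) pre-incubated 6 h, treated 18 h at 37 C with compounds in DMSO alongside positive and negative controls, then read by ONE-Glo luminescence.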

Assay [6] can be described thus: qHTS assay to identify small molecule agonists of the estrogen related receptor (ERR) signaling pathway from Tox21 library (AID 1224849; calls by dose curve; note: nearly all actives have a fitted effect of over 15% in size). To be noted: ERR reporter cell line, ONE-Glo luciferase, 18 h; at 92.4 µM (top of the series) unless noted. In a few lines:
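Luciferase activity in ERR pathway reporter cells served as the agonist readout; exposure lasted 18 h at 37 C, with ONE-Glo detection after 30 min at room temperature.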

Assay [7] can be described thus: qHTS RealTime-Glo MT Cell Viability Assay in HepG2 cells - 24 hour (AID 1224867). Note: nearly all actives have a fitted effect of over 50% in size. Note: potency is the fitted concentration of half-maximal effect. Put shortly: (§1)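 qHTS, HepG2, 600 cells/well, RealTime-Glo (NanoLuc + prosubstrate) added with cells; 5 h preincubation; DMSO compound addition; 37 C; luminescence at 0/8/16/24/32/40 h.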
A short description of assay [8]: qHTS RealTime-Glo MT Cell Viability Assay in HEK293 cells - 32 hour (AID 1224868). Note: nearly all actives have a fitted effect of over 50% in size. Note: potency is the fitted concentration of half-maximal effect. In a few lines: (§2)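 Assay medium contained NanoLuc luciferase plus cell-permeant prosubstrate, added with HEK293 cells at 600 cells/well. After 5 h at 37 C/5% CO2 compounds were added; plates stayed at 37 C for 40 h with serial luminescence reads.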
The nature of assay [9]: A CellTox Green Cytotoxicity Assay to monitor cytotoxicity in HEK293 cells - 0 hour (AID 1224869). Note: nearly all actives have a fitted effect of over 50% in size. Put shortly: (§3)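 Real-time, in one plate: 600 HEK293 cells/well with dead-cell DNA dye, pinned compound after 5 h, 37 C incubation over 40 h; viable cells give no appreciable fluorescence.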
Assay [10] is described as follows: qHTS RealTime-Glo MT Cell Viability Assay in HepG2 cells - 40 hour (AID 1224870). Note: nearly all actives have a fitted effect of over 50% in size. Note: potency is the fitted concentration of half-maximal effect. In a few lines: (§4)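 HepG2 cells (600/well) mixed with RealTime-Glo MT reagent, settled 5 h at 37 C/5% CO2 before compound addition. Nonlytic NanoLuc luminescence from viable-cell prosubstrate reduction read repeatedly during 40 h treatment at 37 C.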
The nature of assay [11]: A CellTox Green Cytotoxicity Assay to monitor cytotoxicity in HEK293 cells - 40 hour (AID 1224871). Note: nearly all actives have a fitted effect of over 45% in size. Note: potency is the fitted concentration of half-maximal effect. Put shortly: as §3
The nature of assay [12]: qHTS RealTime-Glo MT Cell Viability Assay in HEK293 cells - 16 hour (AID 1224872). Note: nearly all actives have a fitted effect of over 50% in size. Note: potency is the fitted concentration of half-maximal effect. Put shortly: as §2
Assay [13] in a line: qHTS RealTime-Glo MT Cell Viability Assay in HEK293 cells - 40 hour (AID 1224874). Note: nearly all actives have a fitted effect of over 50% in size. Note: potency is the fitted concentration of half-maximal effect. To be noted: RealTime-Glo luminescence; max response: hits give low values. In a few lines:
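Kinetic, non-lysing viability readout. Seed HEK293 (600/well) with reagent, incubate 5 h at 37 C/5% CO2, pin 23 nL compound in DMSO, incubate at 37 C, read luminescence at 0, 8, 16, 24, 32, 40 h.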

Assay [14] is described as follows: A CellTox Green Cytotoxicity Assay to monitor cytotoxicity in HEK293 cells - 24 hour (AID 1224875). Note: nearly all actives have a fitted effect of over 45% in size. Note: potency is the fitted concentration of half-maximal effect. Put shortly: as §3
The nature of assay [15]: A CellTox Green Cytotoxicity Assay to monitor cytotoxicity in HepG2 cells - 16 hour (AID 1224876). Note: nearly all actives have a fitted effect of over 45% in size. In a few lines:
(§5)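 Cytotoxicity was tracked as dead-cell DNA fluorescence in HepG2 cells treated with test compounds at 37 C; each time-point value comes from one kinetic series spanning 0, 8, 16, 24, 32 and 40 h.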

Assay [16] can be described thus: qHTS RealTime-Glo MT Cell Viability Assay in HepG2 cells - 32 hour (AID 1224877). Note: nearly all actives have a fitted effect of over 55% in size. Note: potency is the fitted concentration of half-maximal effect. Put shortly: as §1
Assay [17] is described as follows: A CellTox Green Cytotoxicity Assay to monitor cytotoxicity in HepG2 cells - 24 hour (AID 1224878). Note: nearly all actives have a fitted effect of over 45% in size. Note: potency is the fitted concentration of half-maximal effect. Put shortly: as §5
Assay [18] is described as follows: A CellTox Green Cytotoxicity Assay to monitor cytotoxicity in HepG2 cells - 40 hour (AID 1224879). Note: nearly all actives have a fitted effect of over 40% in size. Note: potency is the fitted concentration of half-maximal effect. Put shortly: as §5
A short description of assay [19]: qHTS assay to identify small molecule agonists of the hypoxia (HIF-1) signaling pathway (AID 1224846; active = well fitted activation curve with a large enough effect in the signal ratio in the repeat runs, not every such curve was filed as active; the % refers to the signal ratio). Put shortly:
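ME-180 HRE-bla reporter cells; compounds in DMSO, 17 h at 37C; read-out beta-lactamase via CCF4-AM FRET.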

Assay [20] is described as follows: qHTS RealTime-Glo MT Cell Viability Assay in HepG2 cells - 8 hour (AID 1224873). Note: nearly all actives have a fitted effect of over 55% in size. Put shortly:
as §4

Where “and” joins values, the source holds several entries; their conditions need not be identical. Equal values may be shown once. A number with no mark means an inactive call. Results filed as inconclusive are left out. Calls of active or inactive are those of the source. Unless noted, calls come from the whole dose curve; as a rule, active = well fitted curve in the direction sought with a large enough effect in the repeat runs; inconclusive = weak or mixed curves; inactive = no such curve, though single readings can be large; an effect the other way counts as inactive or inconclusive.
% is set by controls: 0 for no effect and ±100 for the full control effect.

Thyrotropin receptor (Homo sapiens), sequence (P16473 whole entry, looked up): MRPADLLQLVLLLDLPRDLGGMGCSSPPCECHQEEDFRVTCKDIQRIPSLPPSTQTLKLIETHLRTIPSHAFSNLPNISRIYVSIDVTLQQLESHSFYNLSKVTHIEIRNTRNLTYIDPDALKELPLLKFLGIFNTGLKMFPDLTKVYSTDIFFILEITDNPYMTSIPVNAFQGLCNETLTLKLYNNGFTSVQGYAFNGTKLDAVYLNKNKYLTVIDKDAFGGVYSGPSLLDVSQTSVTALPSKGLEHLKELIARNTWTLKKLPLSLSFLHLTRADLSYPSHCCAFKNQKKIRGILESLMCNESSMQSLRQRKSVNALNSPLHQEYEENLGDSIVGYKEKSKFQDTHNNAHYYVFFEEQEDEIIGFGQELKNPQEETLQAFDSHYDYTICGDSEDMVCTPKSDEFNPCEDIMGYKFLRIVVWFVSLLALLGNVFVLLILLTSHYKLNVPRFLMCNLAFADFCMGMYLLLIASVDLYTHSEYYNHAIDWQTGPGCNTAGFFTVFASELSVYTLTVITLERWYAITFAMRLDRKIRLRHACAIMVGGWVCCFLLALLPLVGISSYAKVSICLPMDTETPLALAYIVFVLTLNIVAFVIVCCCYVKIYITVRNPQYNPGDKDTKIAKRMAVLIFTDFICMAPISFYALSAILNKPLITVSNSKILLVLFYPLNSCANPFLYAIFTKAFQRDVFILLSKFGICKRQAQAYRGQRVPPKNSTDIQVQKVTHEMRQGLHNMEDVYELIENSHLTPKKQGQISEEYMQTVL

Turning to `C(=NC1CCCCC1)=NC1CCCCC1`, the Potency result in assay [1], in assay [2], in assay [3], in assay [9] and in assay [15] was “inactive” each time. In addition, the Potency in assay [4] is 25.5 µM (active) and 14.2 µM (active); in assay [5] it was 13.7 µM (active); in [7], 13.9 µM (active) and 12.3 µM (active); in [8], 22 µM (active) and 21.9 µM (active); in assay [10], 12.4 µM (active) and 12.3 µM (active); in assay [11] it was 19.6 µM (active) and 21.9 µM (active). Also, the Potency is 19.6 µM (active) and 19.5 µM (active) in assay [12]; 17.5 µM (active) and 24.5 µM (active) in assay [13]; 22 µM (active) and 34.7 µM (active) in assay [14]; 12.4 µM (active) and 12.3 µM (active) in [16]; 11 µM (active) and 15.5 µM (active) in assay [17]; 9.84 µM (active) and 11 µM (active) in assay [18]. Moreover, the activity change, positive = activation in assay [6] is -50.9% and -60.1%.

Consider `CC(Cl)Cl`, for which the Potency entry in [1], in [2], in assay [4], in [5], in assay [7] and in assay [8] was “inactive” each time. In addition, the Potency result in [9], in [10], in assay [11], in [12], in [14] and in [15] was “inactive” throughout. Also, the Potency result in assay [16], in assay [17] and in assay [18] was “inactive” throughout. Besides, the call in assay [19] was inactive. In addition, the activity change, positive = activation in [6] is -9.34%. In addition, the max response in [13] is 3.34%.

Take `c1cc2ccc3cccc4ccc(c1)c2c34`: the Potency in [1] was 7.19 µM (active); in [5], 50.9 µM (active). The Potency result in assay [2], in [4], in assay [8], in [9], in [10] and in assay [11] was “inactive” each time. Further, the Potency result in assay [12], in assay [20], in assay [14], in assay [15], in assay [16] and in assay [17] was “inactive” throughout. The outcome in assay [19] was inactive. The activity change, positive = activation in assay [6] was -47.4%. The max response in [13] was -0.186%.

Consider `CCOC(=O)CBr`, for which the Potency result in [1], in assay [2], in assay [3], in [4], in assay [7] and in assay [9] was “inactive” each time. In addition, the Potency result in assay [10], in assay [11], in assay [20], in assay [14], in [15] and in assay [16] was “inactive” in each case. In addition, the Potency result in assay [17] and in assay [18] was “inactive” each time. The compound was called inactive in assay [19]. Besides, the max response in assay [13] is -15%.

Take `CCCN(CCCl)c1c([N+](=O)[O-])cc(C(F)(F)F)cc1[N+](=O)[O-]`: the Potency in [1] is 1.93 µM (active). The Potency result in assay [2], in [3], in assay [5], in assay [7], in [8] and in assay [9] was “inactive” each time. Moreover, the Potency result in assay [10], in assay [11], in assay [20], in assay [14], in [15] and in assay [16] was “inactive” each time. Besides, the Potency result in assay [17] and in assay [18] was “inactive” throughout. For the same compound, in assay [19], the compound was called inactive. Also, the activity change, positive = activation in [6] is -4.52%. In assay [13], the max response is 1.89%.

Take `CNP(=O)(OC)Oc1ccc(C(C)(C)C)cc1Cl` (stereo not given): the Potency entry in [1], in [2], in assay [3], in assay [7], in assay [9] and in assay [10] was “inactive” throughout. Further, the Potency entry in assay [20] and in assay [16] was “inactive” each time. Besides, the outcome in [19] was inactive. Also, the Potency in [5] was 48.6 µM (active); in [18] it was 54.9 µM (active). Also, the activity change, positive = activation in [6] is -37.4%.

In the case of `CCOc1nc(F)cc2nc(S(=O)(=O)Nc3c(Cl)cccc3Cl)nn12`, the Potency entry in assay [1], in assay [2], in [3], in [7], in assay [8] and in assay [9] was “inactive” each time. In addition, the Potency entry in assay [10], in assay [11], in assay [20], in assay [14], in assay [15] and in [16] was “inactive” each time. Also, the Potency result in assay [17] and in assay [18] was “inactive” each time. Further, in assay [19], the compound was classed as inactive. Besides, the max response in assay [13] is 30.5%.
